This is a sample that favours compounds with a hit; in the whole collection about 7.3% have one here.
ELG1 genotoxic: genotoxicity induction in ELG1-luciferase HEK293T cells; actives 1.3% (n = 330,000); Potency, µM (titrated, usually from 46 µM), actives largely listed as activators; HEK293T ELG1-luciferase reporter, luminescence, 16 h; also: nearly all actives have a fitted effect of over 60% in size
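Step 1: seed 2,000 HEK293T ELG1-luciferase cells per well. Step 2: add compound or DMSO, incubate 16 hr at 37 °C. Step 3: ONE-Glo, 30 min at room temperature, read luminescence.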
Rab9 promoter act: Rab9 promoter activation; Huh7 Rab9 promoter-luciferase reporter, luminescence, 24 h; Potency, µM (titrated, usually from 9.22 µM), usual class: activators; actives 2.8% (n = 320,000); AID 485297; also: nearly all actives have a fitted effect of over 60% in size
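Huh7 cells stably carrying Rab9 promoter–luciferase reporter, plated 1500 cells/well, compound added after 2 h and incubated 24 h at 37 °C; luciferase luminescence then read after 10 min with detection reagent.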
FLuc modulator: counter-screen for miR-21 project: firefly luciferase inhibitors or activators. Potency, µM (highest dose often 57.5 µM), usual class: inhibitors. actives 6.9% (n = 360,000). purified FLuc, Km substrates, luminescence inhibition; also: nearly all actives have a fitted effect of over 55% in size
Target sequence (P08659 whole entry, looked up): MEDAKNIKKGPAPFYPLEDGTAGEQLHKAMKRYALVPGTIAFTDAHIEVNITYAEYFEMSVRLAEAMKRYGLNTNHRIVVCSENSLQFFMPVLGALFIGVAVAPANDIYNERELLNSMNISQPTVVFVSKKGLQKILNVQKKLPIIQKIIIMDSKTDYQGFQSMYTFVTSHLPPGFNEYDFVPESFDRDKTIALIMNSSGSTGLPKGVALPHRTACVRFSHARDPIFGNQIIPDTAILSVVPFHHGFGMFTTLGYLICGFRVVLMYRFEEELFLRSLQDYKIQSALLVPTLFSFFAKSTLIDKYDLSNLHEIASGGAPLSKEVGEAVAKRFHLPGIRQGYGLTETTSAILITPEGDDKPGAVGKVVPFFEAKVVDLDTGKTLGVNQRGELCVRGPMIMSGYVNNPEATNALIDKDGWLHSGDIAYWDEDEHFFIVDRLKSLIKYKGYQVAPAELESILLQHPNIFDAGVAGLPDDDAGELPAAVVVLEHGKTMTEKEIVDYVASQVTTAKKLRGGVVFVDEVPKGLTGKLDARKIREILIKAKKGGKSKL
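Purified P. pyralis luciferase, 10 nM final, with Km-level 10 uM D-luciferin and 10 uM ATP in 50 mM Tris acetate pH 7.5, 10 mM Mg acetate, 0.01% Tween-20, 0.05% BSA; 6-point qHTS titration about 60 µM downward; luminescence read.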
NPC1 promoter act: NPC1 promoter activation; actives 2.4% (n = 320,000); AID 485313; Huh7 NPC1 promoter luciferase reporter, 24 h; Potency, µM (doses to about 9.22 µM), most hits filed as activators; also: nearly all actives have a fitted effect of over 60% in size
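Stable NPC1-promoter luciferase Huh7 line; cpd (DMSO) 24 h, 37 °C, 5% CO2; Amplite luciferase reagent 10 min RT; luminescence readout. qHTS format.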
SMN2 splice up: SMN2 splice variant enhancement; HEK293 SMN2-luciferase splicing reporter, luminescence, 30-36 h; Potency, µM (series often up to 46.1 µM), most hits filed as activators; actives 2.8% (n = 210,000); AID 1458; also: nearly all actives have a fitted effect of over 55% in size
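qHTS luciferase splicing reporter: luminescence rises when SMN2 exon 7 is included in transfected HEK293 cells. Compound exposure lasted 30-36 h at 37C, with 4.5 mM final sodium butyrate as control, followed by a ONE-Glo read.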
p53 reactivation: re-activators of mutant p53. H1299 p53-A138V BP100-luciferase reporter, luminescence, 24 h. actives 0.063% (n = 320,000). Potency, µM (doses to about 92.2 µM), usual class: activators; also: nearly all actives have a fitted effect of over 45% in size
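p53-null H1299 cells stably carrying temperature-sensitive p53-A138V and a BP100-luciferase reporter were pinned with compounds (4-point, 1:5 series) and held 24 hrs at 37 deg C. Luminescence was read 10 min after detection reagent.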
Each line names hits and unclear results; the compound was inactive in the other large screens. Calls follow the shape of the dose curve; as a rule, active = well fitted curve in the direction sought with a large enough effect; inconclusive = small, poorly fitted or top-dose-only effect, or another doubt; inactive = no such curve, though single readings can be large; an effect the other way counts as inactive or inconclusive.

O=C(Oc1ccccc1)c1cccc(COC(=O)c2cnccn2)c1	SMN2 splice up inconclusive
C#CC(CC)(CC)NC(=O)Nc1ccc(OCC)cc1	none
c1cc(CN2CCC3(CCNCC3)CC2)ccn1	none (no result: ELG1 genotoxic, Rab9 promoter act, FLuc modulator, NPC1 promoter act, p53 reactivation)
COc1ccccc1OCC(=O)N1CCCC(N(C)Cc2ccccc2)C1 (centres undefined)	none (no result: SMN2 splice up)
Nc1ccc(Oc2cccc(Oc3ccc(N)cc3)c2)cc1	FLuc modulator 19µM
C=CCN1C(=O)/C(=C/c2cccs2)C(=O)NC1=S	none
O=C1CCCC2C3CC(CN12)C1CCCCN1C3 (centres undefined)	none (no result: ELG1 genotoxic, Rab9 promoter act, FLuc modulator, NPC1 promoter act, p53 reactivation)
COc1cc2c(cc1OC)[C@@]13CCN4C=C5CCO[C@H]6CC(=O)N2[C@@H]1C6[C@H]5C[C@H]43 (some centres undefined)	none (no result: ELG1 genotoxic, Rab9 promoter act, FLuc modulator, NPC1 promoter act, p53 reactivation)
CCCOC1CCCN(C(=O)CCc2nnc(Cc3cccc(C)c3)o2)C1 (centres undefined)	ELG1 genotoxic inconclusive, Rab9 promoter act 2.8µM, FLuc modulator 21µM, NPC1 promoter act inconclusive (no result: SMN2 splice up)
C[C@]1(O)CC[C@H]2[C@@H]3[C@@H](O)CC4=CC(=O)CC[C@@]4(C)[C@H]3CC[C@]21C	none (no result: ELG1 genotoxic, Rab9 promoter act, FLuc modulator, NPC1 promoter act, p53 reactivation)
Nc1ccc(N=Nc2ccccc2)cc1	ELG1 genotoxic inconclusive, Rab9 promoter act inconclusive, FLuc modulator inconclusive
O=C(OCc1ccc(Cl)c(Cl)c1)c1ccccn1	FLuc modulator 15µM
Cc1cc(N=Nc2ccccc2C)ccc1N	SMN2 splice up 14µM (no result: ELG1 genotoxic, Rab9 promoter act, FLuc modulator, NPC1 promoter act, p53 reactivation)
CCOc1ccc(N)cc1	none (no result: ELG1 genotoxic, Rab9 promoter act, FLuc modulator, NPC1 promoter act, p53 reactivation)
CCOc1ccc(/C=C/C(=O)C(C(N)=O)=C2SCCS2)cc1	Rab9 promoter act inconclusive, FLuc modulator 1.7µM, NPC1 promoter act inconclusive, p53 reactivation inconclusive
Cc1ccc(/C=C2/Sc3ccc(C(=O)N4CCC5(CC4)OCCO5)cc3NC2=O)cc1	FLuc modulator 15µM (no result: SMN2 splice up)
Cc1ccc(-c2nnc(Nc3ccc(OC(F)(F)Cl)cc3)c3ccccc23)cc1S(=O)(=O)NC(C)(C)CO	FLuc modulator 5.4µM (no result: ELG1 genotoxic, Rab9 promoter act, NPC1 promoter act, p53 reactivation)
NCC#Cc1ccccc1	none (no result: ELG1 genotoxic, Rab9 promoter act, FLuc modulator, NPC1 promoter act, p53 reactivation)
COc1ccc(NC(=O)O/N=C/c2ccccc2)cc1	ELG1 genotoxic inconclusive, Rab9 promoter act inconclusive, FLuc modulator 9.5µM, NPC1 promoter act 3.5µM, p53 reactivation inconclusive (no result: SMN2 splice up)
O=C1NC(=O)N(CCc2ccc(F)cc2)C(=O)/C1=C/c1ccco1	FLuc modulator inconclusive
NCCc1ccc(S(=O)(=O)O)cc1[N+](=O)[O-]	none (no result: ELG1 genotoxic, Rab9 promoter act, FLuc modulator, NPC1 promoter act, p53 reactivation)
COC(=O)C(O)(c1ccc(NC(=O)NC2CCCCC2)cc1)C(F)(F)F (centres undefined)	ELG1 genotoxic inconclusive, Rab9 promoter act inconclusive, FLuc modulator 12µM, NPC1 promoter act inconclusive, SMN2 splice up inconclusive, p53 reactivation inconclusive
CC(C)[C@H](NC(=O)[C@H](CCC(=O)O)NC(=O)[C@H](Cc1ccccc1)NC(=O)[C@H](C)NC(=O)[C@@H](N)Cc1ccc(O)cc1)C(=O)N[C@H](C(=O)NCC(N)=O)C(C)C	none (no result: ELG1 genotoxic, Rab9 promoter act, FLuc modulator, NPC1 promoter act, p53 reactivation)
Cc1nc2ccc(OC(=O)c3ccccc3)cc2s1	FLuc modulator 8.5µM (no result: SMN2 splice up)
CC[C@H](C)[C@H](NC(=O)[C@H](CCCN=C(N)N)NC(=O)[C@H](CCCN=C(N)N)NC(=O)[C@H](CC(C)C)NC(=O)[C@H](Cc1ccccc1)NC(=O)CNC(=O)CNC(=O)[C@@H](N)Cc1ccc(O)cc1)C(=O)O	none (no result: ELG1 genotoxic, Rab9 promoter act, FLuc modulator, NPC1 promoter act, p53 reactivation)
COc1ccc2nc(NC(=O)CCc3nc(C4=CCN(C)CC4)no3)sc2c1	FLuc modulator 21µM
COc1cc(C=C2C(=O)NC(=O)NC2=O)ccc1OCc1ccc([N+](=O)[O-])cc1	ELG1 genotoxic 21µM, FLuc modulator 9.5µM, SMN2 splice up inconclusive
O=[As](O)(O)c1ccc(N=Nc2ccc([As](=O)(O)O)cc2)cc1	none (no result: ELG1 genotoxic, Rab9 promoter act, FLuc modulator, NPC1 promoter act, p53 reactivation)
COc1ccc(/C=C2\C(=O)NC(=O)N(Cc3ccccc3)C2=O)c(OC)c1OC	none
CN(C)P(=O)(C(Cl)=C(N1CCCCC1)N1CCCCC1)N(C)C	p53 reactivation 32µM
COc1ccc(CN2C(=O)NC(=O)/C(=C\c3ccco3)C2=O)cc1	FLuc modulator 24µM
COc1ccc(CN2C(=O)NC(=O)/C(=C\c3cc(OC)c(OC)c(OC)c3)C2=O)cc1	FLuc modulator 19µM

Screening results deposited in PubChem BioAssay by National Center for Advancing Translational Sciences (NCATS).
